Screening data deposited in PubChem BioAssay by National Center for Advancing Translational Sciences (NCATS).
Sampled rows, rich in hits. Any-hit rate of the full collection: about 4.4%.
D1 antag: human D1 dopamine receptor antagonism; 360,000 tested, 3.2% active; AID 504652; activity change, negative = inhibition, % at 10 µM; HEK293 TREx D1 cells, calcium flux, dopamine EC80; stronger effect = lower value; P21728; in the data active = activity change below about -30%; note: % is set by controls: 0 for no effect and ±100 for the full control effect
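Allosteric or orthosteric antagonism assessed as attenuation of the calcium response to EC80 dopamine, added 180 s after compound, in induced HEK293 Trex D1 cells loaded with no-wash calcium dye.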
TRHR enhancer: TRH receptor (human) allosteric enhancement; P34981; TRHR cells, fluo-8 calcium fluorescence, EC20 TRH enhancement; enhancement, % at 2 µM; 360,000 tested, 0.66% active; AID 493056; in the data active = enhancement above about 30%; note: 0% is about no effect
Target sequence (P34981 whole entry, looked up): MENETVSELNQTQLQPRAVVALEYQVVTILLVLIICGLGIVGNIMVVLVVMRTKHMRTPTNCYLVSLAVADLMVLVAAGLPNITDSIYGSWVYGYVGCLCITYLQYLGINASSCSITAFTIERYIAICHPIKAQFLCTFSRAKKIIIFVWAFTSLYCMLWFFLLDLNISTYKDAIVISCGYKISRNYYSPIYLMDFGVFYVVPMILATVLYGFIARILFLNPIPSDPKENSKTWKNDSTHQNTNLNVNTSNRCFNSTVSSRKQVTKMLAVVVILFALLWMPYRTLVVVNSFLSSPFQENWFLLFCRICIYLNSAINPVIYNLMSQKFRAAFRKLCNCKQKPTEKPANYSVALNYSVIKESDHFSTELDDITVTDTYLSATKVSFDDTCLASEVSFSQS
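TRHR-expressing cells loaded with fluo-8 calcium dye were read kinetically (ex 480/em 530) during compound addition, then stimulated with an EC20 of TRH (10 nM final). Enhancement of the Gq-mediated intracellular calcium response was scored.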
D1 potentiator: potentiators of human D1 dopamine receptor | 360,000 tested, 0.036% active | HEK293 TREx D1 cells, calcium flux, dopamine EC20 potentiation | potentiation, % at 10 µM | P21728; in the data active = potentiation above about 30%; note: 0% is about no effect
D1 agonist: agonists of human D1 dopamine receptor | P21728 | HEK293 T-REx D1 cells, calcium flux, agonist mode | activation, % at 2 µM | 360,000 tested, 1% active; note: 0% is about no effect
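Tetracycline-induced HEK293 TREx D1 cells, force-coupled to calcium signalling, were dye-loaded with a no-wash calcium kit. Compound was pin-added after a 10 s baseline. Fluorescence was read kinetically at 1 cycle/s for 180 s, with calcium rises flagged as agonism.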
USP1-UAF1 inh: blocks the human USP1/UAF1 deubiquitinase complex; O94782; recombinant USP1/UAF1, Ub-Rhodamine cleavage fluorescence; Potency, µM (highest dose often 57.1 µM), without a hit: at the highest dose activity change, negative = inhibition, most hits filed as inhibitors; 390,000 tested, 0.23% active; AID 743255; active = well fitted inhibition curve with a large enough effect; inconclusive = small, poorly fitted or top-dose-only effect; inactive = no such curve, though single readings can be large or run the other way; note: potency is the fitted concentration of half-maximal effect; % is set by controls: 0 for no effect and ±100 for the full control effect; nearly all actives have a fitted effect of over 60% in size
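Step one: compound is pinned into 1nM USP1/UAF1 in HEPES pH 7.8 buffer with TCEP. Step two: 15 min room-temperature incubation. Step three: Ub-Rho (150nM final) starts cleavage, tracked by fluorescence over six one-minute reads.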
TRHR agonist: activates the human TRH receptor. P34981. 360,000 tested, 0.18% active. TRHR cells, calcium flux fluo-8, FDSS agonist mode. activation, % at 2 µM; note: 0% is about no effect
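TRHR-expressing cells loaded with fluo-8 calcium dye; 23 nL library compound pin-transferred, kinetic FDSS fluorescence (Ex 480/Em 530) recorded about 180 s for agonist-induced calcium release, before a 10 nM TRH EC20 addition for potentiator mode.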
* marks the source's active call; other numbers are inactive results; ? = inconclusive; . = not tested or not shown. Cut-off read from the data, not from the text of the source, unless noted: active = activation above about 30%; inactive = the rest.

SMILES | D1 antag | TRHR enhancer | D1 potentiator | D1 agonist | USP1-UAF1 inh | TRHR agonist
CCN(CC)C(=O)Cn1cc(C(=O)C(=O)NCc2ccccn2)c2ccccc21 | 2 | -1 | 2 | 2 | -16% | 1
O=C(NCc1ccc2c(c1)OCO2)c1n[nH]c(=O)c2ccccc12 | -50* | -5 | -1 | 0 | -1% | -1
O=C(Cc1cccc(C(F)(F)F)c1)NCC(=O)Nc1cc(Cl)ccc1Cl | 7 | -2 | 32* | 3 | -18% | 0
CCCOc1ccccc1N/C(=N/c1nc(C)cc(C)n1)NC(=O)Nc1ccc(Cl)cc1 | -50* | -10 | -12 | 3 | -24% | 0
COc1ccc(/C=C2\OC(=S)N(C)C2=O)cc1 | 9 | -1 | -6 | 2 | 16% | 0
COc1cccc(C(c2ccccc2)N2C3CCC2CN(S(=O)(=O)c2ccc(F)cc2)CC3)c1 (configuration not stated) | -1 | -4 | -3 | 62* | -18% | 0
Clc1ccc(-n2ncc3c(NCc4ccco4)ncnc32)cc1 | -44* | 7 | -3 | 1 | -6% | 1
Cc1cc(-c2ccc(S(=O)(=O)N3CCN(c4ccc(Cl)cc4)CC3)s2)on1 | -6 | 17 | -1 | 2 | 2% | 0
O=C(NC(=S)Nc1ccc(N2CCCC2)cc1)c1ccccc1[N+](=O)[O-] | -72* | 11 | -2 | 0 | 0% | 0
Cc1cccc(N2CCN(C(=O)c3cn(C4CCCCC4)c(=O)c4c3c3ccccc3n4C)CC2)c1C | 8 | 3 | -2 | 6 | -22% | 1
CCOc1ccc(-c2cc3c(=O)n(Cc4nc(-c5ccc(OC(C)C)cc5)oc4C)ccn3n2)cc1Cl | -36* | -4 | 0 | 2 | -7% | -1
CCc1ccccc1NC(=S)NC1CC2CCC(C1)N2Cc1ccco1 (configuration not stated) | 1 | -2 | 4 | 5 | -25% | 0
CCOC(=O)C1=C(C)NC(C)=C(C(=O)OCC)C1c1ccc(O)cc1 | -36* | 22 | -7 | 0 | -18% | 0
CCCCC(=O)N1CCc2cc(OC)c(OC)cc2C1COc1ccc(OC)cc1 (configuration not stated) | -8 | 0 | -2 | -5 | -17% | 0
O=C(NCc1ccco1)c1cccc2c1C(=O)c1ccc(N3CCC(Cc4ccccc4)CC3)cc1S2(=O)=O | . | . | . | . | 28µM* | .
Cc1ccc2c(n1)sc1c(=O)n(-c3cccc(C(F)(F)F)c3)nnc12 | -8 | 12 | -3 | 3 | -10% | -1
Cc1cc(=O)oc2cc(OCc3ccc(C(=O)N4CCN(c5ccccc5)CC4)cc3)ccc12 | -37* | -8 | -4 | 1 | -1% | 0
CCN(CCCNC(=O)CN1N=C(c2ccccc2)CCC1=O)c1ccccc1 | -5 | 3 | 0 | -2 | 5% | 0
CCn1c(SCC(=O)NCc2cccs2)nnc1-c1cccs1 | -39* | 2 | 4 | 4 | -3% | 0
O=C(CCC(=O)OCC(F)(F)C(F)F)Nc1ccc(Cl)cc1 | 17 | 2 | 0 | 3 | -13% | 1
Cc1ccccc1-n1cnc2cc(NCc3cccs3)ccc21 | -37* | -5 | -10 | 6 | -25% | -1
O=C1C=C(c2ccc(C(=O)O)cc2)C[C@@H](c2ccc(Cl)cc2)C1 | -5 | -3 | -1 | 0 | -11% | 0
Cn1cnc([N+](=O)[O-])c1Oc1cccc2ccccc12 | -3 | 37* | 2 | 0 | -23% | -1
Cc1nc(-c2ccc(Cl)cc2)sc1CCNC(=O)Cc1ccc(F)cc1 | -1 | 3 | -4 | 12 | 4% | 0
